Bioassay records as filed in PubChem.
Pf growth 96h: P. falciparum growth inhibition at 96 hours. P. falciparum luciferase reporter growth, 96 h. Potency, µM (highest dose often 28.7 µM), for the others: at the highest dose activity change, negative = inhibition, usual class: inhibitors. actives 6.9% (n = 320,000); also: potency is read from the fitted curve at half-maximal effect; % is scaled to controls: 0 for no effect and ±100 for the full control effect
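Two-generation exposure (96 h) targets delayed-death phenotype. Reporter parasites carrying integrated firefly luciferase, in red cells at 2% hematocrit and 0.05% parasitemia final, kept at 37 C, 5% CO2; luminescence loss indicates inhibition.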
Shiga toxin inh: blocks Shiga toxin action in Vero cells; actives 9.2% (n = 290,000); Vero cells, Shiga toxin protein synthesis inhibition reporter; inhibition, % at 38.7 µM; in the data active = inhibition mostly above about 28%, no sharp cut-off; inactive = mostly below about 43%; also: 0% is about no effect
NS1 inh: influenza NS1 inhibition. actives 0.4% (n = 270,000). Potency, µM (highest dose often 46.1 µM), for the others: at the highest dose activity, positive = more growth; calls by dose curve; also: potency is read from the fitted curve at half-maximal effect; actives are rising curves; nearly all actives have a fitted effect of over 50% in size
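Recovery from NS1-induced slow growth read by OD600 in budding yeast switched to galactose assay medium (pH 6.0, -URA) at 1:100 dilution. Compound 23 nl per well; the matching strain lacking NS1 serves as control.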
Pf growth 48h: P. falciparum growth inhibition at 48 hours (one generation). Potency, µM (titrated, usually from 28.7 µM), for inactives: top-dose activity change, negative = inhibition, most hits filed as inhibitors. actives 5.9% (n = 310,000). P. falciparum luciferase growth in erythrocytes, 48 h; also: potency is read from the fitted curve at half-maximal effect; % is scaled to controls: 0 for no effect and ±100 for the full control effect
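Read-out is firefly luciferase luminescence from an integrated reporter in P. falciparum, so falling signal marks reduced parasite growth. Infected erythrocytes were at 2% hematocrit and 0.1% parasitemia (final) in Albumax-supplemented RPMI 1640.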
Cycloheximide cs: affects cycloheximide protein synthesis inhibition readout, counter-screen; cell reporter, cycloheximide protein synthesis inhibition counterscreen; max response, %; actives 12% (n = 300,000); AID 2314; in the data active = max response mostly above about 13%, no sharp cut-off; inactive = mostly below about 14%; also: read at 38.3 µM for the half of the compounds with a filed dose; 0% is about no effect
Sm TGR inh: S. mansoni TGR enzyme inhibition | Q962Y6 | purified TGR, DTNB reduction, TNB absorbance 405 nm | Potency, µM (series often up to 114 µM), for inactives: top-dose activity change, negative = inhibition, usual class: inhibitors | actives 3% (n = 360,000); also: potency is read from the fitted curve at half-maximal effect; % is scaled to controls: 0 for no effect and ±100 for the full control effect; nearly all actives have a fitted effect of over 60% in size
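First, TGR (20 nM dispensed) and NADPH were mixed with compound. Second, a 15 min room-temperature incubation followed. Third, further NADPH and then DTNB were added to start the reaction. Finally, TNB absorbance was monitored kinetically.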
The depositor's hits bear a star; ? = inconclusive; nt = no result given; [ ] = dose if it differs, or a comment. Sampled rows, rich in hits. Any-hit rate of the full collection: about 21%. Unless noted, calls follow the shape of the dose curve; as a rule, active = well fitted curve in the direction sought with a large enough effect; inconclusive = small, poorly fitted or top-dose-only effect, or another doubt; inactive = no such curve, though single readings can be large; an effect the other way counts as inactive or inconclusive.

SMILES	Pf growth 96h	Shiga toxin inh	NS1 inh	Pf growth 48h	Cycloheximide cs	Sm TGR inh
C/C(=N\NC(=S)Nc1cccc(C)c1)c1cc2ccccc2o1	8.3µM*	3	7%	?	1	6%
O=C(CSc1ccc(-c2cccnc2)nn1)Nc1ccccc1	12µM*	8	4%	4%	6	-16%
Cc1ccc(S(=O)(=O)N2CCOCC2)cc1NC(=O)CN1CCN(C)CC1	-23%	nt	nt	-22%	nt	-1%
CNC(=O)c1c(NC(=O)c2nc3ccccc3s2)sc2c1CCC2	8%	94*	3%	nt	26*	45µM*
C/C(CC(=O)Nc1ccc2c(c1)OCCO2)=N\NC(=O)Cc1ccccc1	0%	9	1%	9%	2	8%
COc1ccc(NC(=O)c2oc3ccccc3c2NC(=O)c2cc(C)cc(C)c2)c(OC)c1	nt	nt	nt	nt	nt	1%
O=C1/C(=C\c2cccnc2)SC(=S)N1c1ccc(F)cc1	-9%	26	nt	0%	5	-5%
CC(=O)c1c(C)n(-c2ccccc2)c2ccc(OCC(N)=O)cc12	32%	-8	1%	-27%	-7	0%
CCN1C(=O)C(Cc2nc3ccccc3c(=O)n2-c2ccc(OC)cc2)c2ccccc21 (centres undefined)	nt	nt	nt	nt	nt	0%
O=C(Nc1cccc2ccccc12)c1nn(C23CC4CC(CC(C4)C2)C3)cc1[N+](=O)[O-]	0.93µM*	-5	25%	?	-5	8%
O=C(NC12CC3CC(CC(C3)C1)C2)OCCNC1CCCCC1	10µM*	-11	0%	?	0	11%
O=C(NCCCN1CCN(c2cccc(Cl)c2)CC1)c1sc2ncccc2c1-n1cccc1	nt	nt	nt	nt	nt	1%
CCN(C1CCCCC1)S(=O)(=O)c1cc2c3c(c1)CCN3C(=O)CC2	-21%	nt	nt	-11%	nt	-3%
Cc1csc(NC(=S)NC(=O)c2ccccc2)n1	76%	61*	-17%	17%	22*	-10%
Cc1ccc(C(=O)SC2=NCCS2)cc1	9.3µM*	-3	-18%	11%	-4	-6%
CCCCOc1ccc(S(=O)(=O)Nc2cccnc2)cc1	2.3µM*	-9	-10%	0%	13	-15%
COc1ccc(C2C3C=CCC(C)C3C(=O)N2Cc2ccccc2)cc1Cl (centres undefined)	nt	6	nt	nt	-9	nt
COc1ccccc1N1C(=O)CC(Sc2nc(C)cc(C)n2)C1=O (centres undefined)	nt	-9	-15%[9.22 µM]	-1%	-2	0%
Cc1nnc2nc(-c3ccccc3)nc(-c3ccccc3)n12	-10%	-2	0%	2%	4	-1%
CCOC(=O)N1CCN(C(=O)c2ccc(CS(=O)Cc3ccc(C)cc3)o2)CC1 (centres undefined)	?	6	5%	12%	-2	40µM*
COc1ccccc1C1=NC(c2ccc(F)cc2)N=C1C (centres undefined)	226%	88*	nt	126%	28*	-2%
O=C(CSc1nc2ccccc2c(=O)n1Cc1ccco1)NCc1ccco1	-3%	18	5%	?	21	40µM*
O=C(Cc1ccccc1)N/N=C/c1ccc(-c2ccc([N+](=O)[O-])cc2)o1	27%	0	-12%	16%	1	6%
Cn1c(=O)c2c(nc(CN3CCc4ccccc4C3)n2Cc2ccccc2F)n(C)c1=O	?	-8	nt	4.7µM*	-1	-3%
Cc1ccc2nc(NCCCN3CCOCC3)c(C=NCCCN3CCOCC3)c(=O)n2c1	-3%	25	-3%	5%	9.9*	-18%
SMILES	Pf growth 96h	Shiga toxin inh	NS1 inh	Pf growth 48h	Cycloheximide cs	Sm TGR inh
CCOC(=O)C1=C(N)OC2=C(C(=O)CCC2)C1c1ccc(C)s1 (centres undefined)	nt	80*	-7%	10%	44*	-21%
O=C(Nc1ccc(F)c(Cl)c1)c1ccc2c(=O)n3c(nc2c1)CCCCC3	50%	54*	-33%	205%	52*	0%
CCOc1ccc(Nc2nc3c(c(=O)[nH]2)CCCC3)cc1	235%	0	-1%	2.3µM*	7	-3%
O=C(CNC(=O)c1cccc(F)c1)N/N=C/c1cccnc1	-31%	2	-13%	5%	7	4%
COC(=O)c1sccc1S(=O)(=O)N1CCN(c2ccc(C(C)=O)cc2)CC1	nt	nt	nt	nt	nt	-9%
CCc1ccc2[nH]c(=O)c(CN(CCN(CC)CC)C(=O)Nc3ccccc3OC)cc2c1	31%	-19	-5%	15µM*	-3	-15%
